According to PubChem BioAssay (NCI):
The panel holds about 79,000 compounds, 15% with a hit somewhere; the sample as a whole holds those more often. Activity calls are given as the source filed them. Rule as the data show it: active = growth inhibition above about 70%; inactive = the rest.

Experiments:
[1] = NCI Yeast Anticancer Drug Screen. Data for the rad52 strain (AID 147);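 also: 0% = growth of vehicle-treated control cultures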; details: S. cerevisiae rad52 mutant growth inhibition, hits give high values
In short: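 Yeast strain carrying a DNA damage repair alteration was exposed to test compounds. Growth inhibition was measured relative to vehicle-treated controls.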

[2] = NCI Yeast Anticancer Drug Screen. Data for the wt1 strain (AID 149);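 also: 0% = growth of vehicle-treated wt1 cultures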; details: S. cerevisiae wt1 strain (SPY 50644) growth inhibition, hits give high values
In short: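 wt1 strain grown with compound or vehicle; inhibition taken from the growth difference.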

[3] = NCI Yeast Anticancer Drug Screen. Data for the rad50 strain (AID 155);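 also: 0% = growth of vehicle-only cultures of the same strain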; details: S. cerevisiae rad50 strain growth inhibition, hits give high values
In short: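 DNA repair mutant yeast, compound exposure, growth read-out; inhibition is taken relative to vehicle.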

[4] = NCI Yeast Anticancer Drug Screen. Data for the mec2-1 strain (AID 157); details: S. cerevisiae mec2-1 strain, hits give high values
In short: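 mec2-1 yeast strain, carrying an alteration in DNA damage repair or cell cycle control, was exposed to compounds; growth inhibition was measured relative to vehicle-treated controls.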

[5] = NCI Yeast Anticancer Drug Screen. Data for the sgs1 mgt1 strain (AID 161);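 also: 0% = growth of cultures given vehicle only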; details: S. cerevisiae sgs1 mgt1 strain, hits give high values
In short: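 This yeast growth screen uses a strain with defined DNA-repair lesions; compound-treated growth is compared with vehicle-treated growth.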

[6] = NCI Yeast Anticancer Drug Screen. Data for the CLN2oe strain (AID 163);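 also: 0% = growth of vehicle-only control cultures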; details: S. cerevisiae CLN2oe strain, hits give high values
In short: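 Yeast cells carrying a defined cell-cycle control alteration were exposed to test compounds. Growth inhibition was scored against vehicle-treated control cultures.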

[7] = NCI Yeast Anticancer Drug Screen. Data for the cln2 rad14 strain (AID 165);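 also: 0% = growth equal to vehicle treated cultures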; details: S. cerevisiae cln2 rad14 strain, hits give high values
In short: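 Yeast carrying cln2 and rad14 alterations (cell cycle control and DNA damage repair) were exposed to compounds. Growth inhibition was measured against vehicle-treated controls.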

[8] = NCI Yeast Anticancer Drug Screen. Data for the bub3 strain (AID 167); details: S. cerevisiae bub3 mutant strain, hits give high values
In short: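 In this screen, a yeast mutant lacking normal mitotic checkpoint function is challenged with compound. Relative growth versus vehicle gives the inhibition value.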

[9] = NCI Yeast Anticancer Drug Screen. Data for the wt2 strain (AID 169);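 also: 0% = growth of vehicle-treated yeast cultures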; details: S. cerevisiae wt2 strain growth inhibition, hits give high values
In short: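 Yeast cells were exposed to test compounds, and growth inhibition was measured relative to vehicle-treated controls.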

[10] = NCI Yeast Anticancer Drug Screen. Data for the mlh1 strain (AID 171);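 also: 0% = growth of vehicle-treated control cultures of the same strain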; details: S. cerevisiae mlh1 strain growth inhibition, hits give high values
In short: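 Yeast carrying a defined genetic alteration in DNA damage repair or cell cycle control were exposed to test compounds. Growth inhibition was measured relative to vehicle-treated controls.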

[11] = NCI Yeast Anticancer Drug Screen. Data for the sgs1 strain (AID 173);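 also: 0% = growth of vehicle-only control cultures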; details: S. cerevisiae sgs1 mutant, hits give high values
In short: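 Yeast mutant strains carrying defined defects in DNA damage repair or cell cycle control were exposed to test compounds. Growth inhibition was scored against vehicle-treated controls.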

[12] = NCI Yeast Anticancer Drug Screen. Data for the mlh1 rad18 strain (AID 175); details: S. cerevisiae mlh1 rad18 strain growth inhibition, hits give high values
In short: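 Growth inhibition of the yeast strain was measured after compound exposure and expressed relative to vehicle-treated controls. The strain carries defined defects in DNA damage repair.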

[13] = NCI Yeast Anticancer Drug Screen. Data for the rad18 strain (AID 177); details: S. cerevisiae rad18 mutant growth inhibition, hits give high values
In short: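 Yeast carrying a defined DNA damage repair alteration were exposed to compounds. Growth inhibition was expressed relative to vehicle-treated controls.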

[14] = NCI Yeast Anticancer Drug Screen. Data for the rad50EPP+ strain (AID 151);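 also: 0% = growth of vehicle-treated control cultures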; details: S. cerevisiae rad50 mutant strain, hits give high values
In short: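 Yeast strain carrying rad50 alteration (rad50EPP+) exposed to compounds; growth inhibition measured relative to vehicle-treated controls.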

[15] = NCI Yeast Anticancer Drug Screen. Data for the mgt1 strain (AID 153); details: S. cerevisiae mgt1 mutant growth inhibition, hits give high values
In short: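 Yeast mgt1 strain (DNA repair/cell-cycle alteration panel) exposed to compounds; growth inhibition measured relative to vehicle-treated controls.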

[16] = NCI Yeast Anticancer Drug Screen. Data for the rad14 strain (AID 159);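 also: 0% = growth of vehicle-treated control cultures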; details: S. cerevisiae rad14 strain growth inhibition, hits give high values
In short: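 DNA repair-defective yeast, compound-exposed; % growth inhibition derived by comparison with vehicle-treated controls.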

[17] = at 5.0 µM (retest, dose inferred, filed as 0.5)
[18] = at 50.0 µM (retest, dose inferred, filed as 5.0)

Measured: growth inhibition

CCCN=Cc1cc(Cc2ccc(O)c(C=NCCC)c2)ccc1O
active: [1]; at 1.2 µM 70% | [1]; at 3.7 µM 95% | [1]; at 11.0 µM 98% | [1]; at 33.0 µM 98% | [1]; at 100.0 µM 97% | [2]; at 3.7 µM 97% | [2]; at 11.0 µM 98% | [2]; at 33.0 µM 99% | [2]; at 100.0 µM 99% | [3]; at 1.2 µM 70% | [3]; at 3.7 µM 97% | [3]; [17] 93% | [3]; at 11.0 µM 99% | [3]; at 33.0 µM 99% | [3]; [18] 99% | [3]; at 50.0 µM 91% | [3]; at 100.0 µM 98% | [4]; at 1.2 µM 92% | [4]; at 3.7 µM 98% | [4]; [17] 99% | [4]; at 11.0 µM 99% | [4]; at 33.0 µM 98% | [4]; [18] 99% | [4]; at 50.0 µM 91.5% | [4]; at 100.0 µM 98% | [5]; at 50.0 µM 92.2% | [6]; at 1.2 µM 78% | [6]; at 3.7 µM 97% | [6]; at 11.0 µM 98% | [6]; at 33.0 µM 99% | [6]; at 100.0 µM 98% | [7]; at 50.0 µM 91.4% | [8]; at 3.7 µM 95% | [8]; at 11.0 µM 98% | [8]; at 33.0 µM 98% | [8]; at 50.0 µM 90.8% | [8]; at 100.0 µM 97% | [9]; at 3.7 µM 98% | [9]; at 11.0 µM 99% | [9]; at 33.0 µM 99% | [9]; at 100.0 µM 98% | [10]; at 3.7 µM 96% | [10]; at 11.0 µM 98% | [10]; at 33.0 µM 98% | [10]; at 100.0 µM 96% | [11]; at 3.7 µM 89% | [11]; at 11.0 µM 98% | [11]; at 33.0 µM 98% | [11]; at 100.0 µM 97% | [12]; [17] 98% | [12]; [18] 99% | [12]; at 50.0 µM 89.3% | [13]; at 3.7 µM 95% | [13]; at 11.0 µM 98% | [13]; at 33.0 µM 99% | [13]; at 100.0 µM 99%
inactive: [2]; at 1.2 µM 64% | [5]; [17] -15% | [5]; [18] -85% | [7]; [17] -41% | [7]; [18] -84% | [8]; at 1.2 µM 64% | [8]; [17] -49% | [8]; [18] -86% | [9]; at 1.2 µM 29% | [10]; at 1.2 µM 60% | [11]; at 1.2 µM 58% | [13]; at 1.2 µM 45%

BrC1C2CCC3OC3C12 (stereo unspecified)
active: [1]; at 11.0 µM 97% | [1]; at 33.0 µM 99% | [1]; at 100.0 µM 99% | [14]; at 11.0 µM 70% | [14]; at 33.0 µM 89% | [14]; at 100.0 µM 96% | [15]; at 11.0 µM 77% | [15]; at 33.0 µM 99% | [15]; at 100.0 µM 99% | [3]; at 11.0 µM 92% | [3]; at 33.0 µM 97% | [3]; [18] 99% | [3]; at 50.0 µM 99.5% | [3]; at 100.0 µM 98% | [4]; at 11.0 µM 93% | [4]; at 33.0 µM 99% | [4]; [18] 100% | [4]; at 50.0 µM 99.7% | [4]; at 100.0 µM 99% | [16]; at 11.0 µM 98% | [16]; at 33.0 µM 99% | [16]; at 100.0 µM 99% | [5]; [18] 100% | [5]; at 50.0 µM 99.5% | [6]; at 33.0 µM 99% | [6]; at 100.0 µM 99% | [7]; [18] 99% | [7]; at 50.0 µM 99% | [8]; at 33.0 µM 99% | [8]; [18] 100% | [8]; at 50.0 µM 99.3% | [8]; at 100.0 µM 99% | [9]; at 11.0 µM 98% | [9]; at 33.0 µM 99% | [9]; at 100.0 µM 99% | [10]; at 11.0 µM 86% | [10]; at 33.0 µM 99% | [10]; at 100.0 µM 99% | [11]; at 11.0 µM 98% | [11]; at 33.0 µM 99% | [11]; at 100.0 µM 99% | [12]; [17] 74% | [12]; [18] 99% | [12]; at 50.0 µM 99.5% | [13]; at 11.0 µM 95% | [13]; at 33.0 µM 98% | [13]; at 100.0 µM 99%
inactive: [1]; at 1.2 µM 3% | [1]; at 3.7 µM 16% | [14]; at 1.2 µM 9% | [14]; at 3.7 µM 27% | [15]; at 1.2 µM 2% | [15]; at 3.7 µM 3% | [3]; at 1.2 µM 3% | [3]; at 3.7 µM 7% | [3]; [17] 41% | [4]; at 1.2 µM 0% | [4]; at 3.7 µM 5% | [4]; [17] 28% | [16]; at 1.2 µM 0% | [16]; at 3.7 µM 3% | [5]; [17] 65% | [6]; at 1.2 µM 2% | [6]; at 3.7 µM -3% | [6]; at 11.0 µM 53% | [7]; [17] 8% | [8]; at 1.2 µM -4% | [8]; at 3.7 µM -5% | [8]; [17] 2% | [8]; at 11.0 µM 42% | [9]; at 1.2 µM -1% | [9]; at 3.7 µM 2% | [10]; at 1.2 µM -1% | [10]; at 3.7 µM 4% | [11]; at 1.2 µM -1% | [11]; at 3.7 µM 11% | [13]; at 1.2 µM 1% | [13]; at 3.7 µM 7%
